# Source: PubChem BioAssay (Tox21)
# Results filed as inconclusive are left out. Where a call stands in place of a potency, no number is given. Some structures have more than one record in an assay (separate samples or runs), and their calls can disagree. Activity calls are given as the source filed them. Unless noted, calls follow the shape of the dose curve; as a rule, active = well fitted curve in the direction sought with a large enough effect in the repeat runs; inconclusive = weak or mixed curves; inactive = no such curve, though single readings can be large; an effect the other way counts as inactive or inconclusive.
# Tests used:
# [1] = qHTS assay to identify small molecule agonists of the peroxisome proliferator-activated receptor delta (PPARd) signaling pathway - cell viability counter screen (AID 743211); also: nearly all actives have a fitted effect of over 55% in size; also: potency is read from the fitted curve at half-maximal effect
# Outline: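 Viability was measured as CellTiter-Glo luminescence (30 min, room temperature) in the same wells as the beta-lactamase readout. GeneBLAzer PPARd UAS-bla HEK293H cells received compound after 5 h plating and were incubated 17 h at 37 C.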
# [2] = target: Peroxisome proliferator-activated receptor delta (Homo sapiens) (UniProt Q03181); assay: qHTS assay to identify small molecule agonists of the peroxisome proliferator-activated receptor delta (PPARd) signaling pathway (AID 743212; calls by dose curve)
# Outline: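 A PPARd-bla HEK293H line with beta-lactamase under an Upstream Activator Sequence is treated with compounds at 37 C. Substrate loading for 2 h at room temperature precedes the fluorescence measurement.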
# [3] = qHTS assay to identify small molecule antagonists of the peroxisome proliferator-activated receptor delta (PPARd) signaling pathway - cell viability counter screen (AID 743213); also: nearly all actives have a fitted effect of over 50% in size
# Outline: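 In this counter screen, HEK293H cells carrying a UAS-beta-lactamase reporter are co-treated with test compounds and 300 nM L165041 (final) for 17 h at 37 C; cell viability is quantified by CellTiter-Glo luminescence.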
# [4] = target: Peroxisome proliferator-activated receptor delta (Homo sapiens) (UniProt Q03181); assay: qHTS assay to identify small molecule antagonists of the peroxisome proliferator-activated receptor delta (PPARd) signaling pathway (AID 743215; active = well fitted inhibition curve with a large enough effect in the signal ratio in the repeat runs, not every such curve was filed as active; the % refers to the signal ratio;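 also: cells stimulated with agonist L165041 at 300 nM final during compound exposure; series mostly up to about 62 µM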)
# Outline: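 Inhibition of L165041-driven (300 nM final) PPARd signaling is scored in HEK293H UAS-bla cells. Exposure lasts 17 h at 37 C; beta-lactamase activity is then read by FRET substrate fluorescence after 2 h at room temperature.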
# [5] = target: Bile acid receptor (Homo sapiens) (UniProt Q96RI1); assay: qHTS assay to identify small molecule antagonists of the farnesoid-X-receptor (FXR) signaling pathway (AID 743217; active = well fitted inhibition curve with a large enough effect in the signal ratio in the repeat runs, not every such curve was filed as active; the % refers to the signal ratio)
# Outline: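 Antagonist mode against 50 uM (final) chenodeoxycholic acid stimulation in FXR-bla HEK 293T cells, 16 h at 37 °C. Inhibition detected as reduced beta-lactamase activity via LiveBLAzer B/G FRET fluorescence after 2 h at room temperature.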
# [6] = qHTS assay to identify small molecule agonists of the farnesoid-X-receptor (FXR) signaling pathway - cell viability counter screen (AID 743218); also: nearly all actives have a fitted effect of over 45% in size
# Outline: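 Cytotoxicity counter-screen run in parallel, same wells: FXR-UAS-bla HEK 293T cells dosed 16 h at 37 C, viability read by CellTiter-Glo luminescence after 30 min at room temperature.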
# [7] = target: Bile acid receptor (Homo sapiens) (UniProt Q96RI1); assay: qHTS assay to identify small molecule agonists of the farnesoid-X-receptor (FXR) signaling pathway (AID 743220; active = well fitted activation curve with a large enough effect in the signal ratio in the repeat runs, not every such curve was filed as active; the % refers to the signal ratio)
# Outline: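 Beta-lactamase reporter under UAS control in GeneBLAzer FXR HEK 293T cells (5000/well) measured with LiveBLAzer FRET substrate after 2 h at room temperature. Compound exposure lasted 16 h at 37C.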
# [8] = qHTS assay to identify small molecule antagonists of the farnesoid-X-receptor (FXR) signaling pathway - cell viability counter screen (AID 743221; active = well fitted cell-killing curve with a large enough effect in the repeat runs, not every such curve was filed as active; also: nearly all actives have a fitted effect of over 50% in size)
# Outline: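 Cytotoxicity counter screen run in the FXR-bla reporter wells: HEK 293T cells exposed to compound with 50 uM (final) chenodeoxycholic acid for 16 h, 37 C, then viability measured by CellTiter-Glo luminescence after 30 min, room temperature.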
# [9] = qHTS assay to identify small molecule agonists of the NFkB signaling pathway (AID 1159509; active = well fitted curve in the direction sought with a large enough effect in the signal ratio in the repeat runs, not every such curve was filed as active; the % refers to the signal ratio; also: series mostly up to about 61 µM)
# Outline: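 NFkB-bla ME-180 cells carry a beta-lactamase reporter under an NF-kB response element. They were plated overnight, then exposed to compounds for 5 h at 37 C. Read-out is LiveBLAzer FRET after 1.5 hr at room temperature (405 nm excitation; 460/530 nm emission).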
# [10] = qHTS assay to identify small molecule agonists of the endoplasmic reticulum stress response signaling pathway (AID 1159516; active = well fitted activation curve with a large enough effect in the signal ratio in the repeat runs, not every such curve was filed as active; the % refers to the signal ratio)
# Outline: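 Tox21 10K library screened in quantitative HTS format on ESRE-bla HeLa cells, a beta-lactamase reporter under ER stress response element control; 5 hr treatment, FRET read.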
# [11] = qHTS assay to identify small molecule agonists of the endoplasmic reticulum stress response signaling pathway - cell viability counter screen (AID 1159517; calls by dose curve; also: series mostly up to about 61 µM; nearly all actives have a fitted effect of over 50% in size)
# Outline: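 CellTiter-Glo was added to wells already read for beta-lactamase FRET, and luminescence was recorded 30 min later. Cells: ESRE-bla HeLa, 1,500 per well, compound exposure 5 hr at 37 C.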
# [12] = qHTS assay to identify small molecule antagonists of the retinoid-related orphan receptor gamma (ROR-gamma) signaling pathway - cell viability counter screen (AID 1159520); also: nearly all actives have a fitted effect of over 50% in size
# Outline: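 Tet-on ROR gamma CHO cells (1,000/well) were plated 4 hr, given compounds in DMSO for 2 hr at 37 C, then induced with 1 uM final doxycycline for 16 hr. Viability was read as ATP by CellTiter-Glo luminescence after 30 min.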
# [13] = target: Nuclear receptor ROR-gamma (Homo sapiens) (UniProt P51449); assay: qHTS assay to identify small molecule antagonists of the retinoid-related orphan receptor gamma (ROR-gamma) signaling pathway (AID 1159521)
# Outline: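 Antagonist read-out: drop in luminescence (ONE-Glo) from an RORE-LUC reporter in CHO cells with doxycycline-inducible ROR-gamma; 2 hr compound pretreatment, 1 uM doxycycline, 16 hr incubation at 37 C.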
# [14] = qHTS assay to identify small molecule agonists of the AP-1 signaling pathway - cell viability counter screen (AID 1159525; calls by dose curve; also: nearly all actives have a fitted effect of over 55% in size)
# Outline: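 ME-180 AP-1-bla, 2500 cells/well, Opti-MEM + 0.5% dialyzed FBS; overnight 37 °C; cpd 15-pt titration, 5 h 37 °C; CellTiter-Glo 30 min RT; luminescence read; normalised to TOAB and DMSO controls.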
# [15] = qHTS assay to identify small molecule agonists of the AP-1 signaling pathway (AID 1159526; calls by dose curve)
# [16] = target: Vitamin D3 receptor (Homo sapiens) (UniProt P11473); assay: qHTS assay to identify small molecule agonists of the vitamin D receptor (VDR) signaling pathway (AID 743222; calls by dose curve)
# Outline: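 Quantitative HTS agonist-mode screen: compounds in DMSO were pin-transferred onto VDR-bla cells and incubated 16 h at 37C, 5% CO2. Reporter activity was detected with LiveBLAzer B/G FRET substrate after 2 h at room temperature.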
# [17] = target: Vitamin D3 receptor (Homo sapiens) (UniProt P11473); assay: qHTS assay to identify small molecule antagonists of the vitamin D receptor (VDR) signaling pathway (AID 743223; active = well fitted inhibition curve with a large enough effect in the signal ratio in the repeat runs, not every such curve was filed as active; the % refers to the signal ratio)
# Outline: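 Antagonist mode: compound added to VDR-bla cells alongside agonist 1alpha,25-dihydroxyvitamin D3 (3 nM final), incubation 16 h at 37C. Read-out is LiveBLAzer FRET fluorescence, 2 h at room temperature.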
# [18] = qHTS assay to identify small molecule antagonists of the vitamin D receptor (VDR) signaling pathway - cell viability counter screen (AID 743225); also: nearly all actives have a fitted effect of over 50% in size
# Outline: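 Cytotoxicity counter screen read by CellTiter-Glo luminescence (30 min, room temperature) in the same wells as the VDR-bla antagonist readout. HEK 293T VDR-UAS-bla cells had 16 h at 37C with compound and 3 nM (final) 1-alpha,25-dihydroxyvitamin D3, then 2 h with FRET substrate.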
# [19] = qHTS assay to identify small molecule agonists of the NFkB signaling pathway - cell viability counter screen (AID 1159515; calls by dose curve; also: series mostly up to about 61 µM; nearly all actives have a fitted effect of over 55% in size)
# Outline: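 Multiplexed viability readout: after the 5 hr compound exposure and 1.5 hr FRET substrate step, CellTiter-Glo reagent went into the same NFkB-bla ME-180 wells; ATP luminescence was measured after 30 min at room temperature.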
# [20] = qHTS assay to identify small molecule agonists of the vitamin D receptor (VDR) signaling pathway - cell viability counter screen (AID 743224)
# Outline: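 Viability is measured in the same wells as the VDR-bla reporter assay: after 16 h compound treatment and 2 h substrate loading, CellTiter-Glo is added and luminescence read 30 min later.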
# Sequence of Peroxisome proliferator-activated receptor delta (Homo sapiens) (Q03181 whole entry, looked up): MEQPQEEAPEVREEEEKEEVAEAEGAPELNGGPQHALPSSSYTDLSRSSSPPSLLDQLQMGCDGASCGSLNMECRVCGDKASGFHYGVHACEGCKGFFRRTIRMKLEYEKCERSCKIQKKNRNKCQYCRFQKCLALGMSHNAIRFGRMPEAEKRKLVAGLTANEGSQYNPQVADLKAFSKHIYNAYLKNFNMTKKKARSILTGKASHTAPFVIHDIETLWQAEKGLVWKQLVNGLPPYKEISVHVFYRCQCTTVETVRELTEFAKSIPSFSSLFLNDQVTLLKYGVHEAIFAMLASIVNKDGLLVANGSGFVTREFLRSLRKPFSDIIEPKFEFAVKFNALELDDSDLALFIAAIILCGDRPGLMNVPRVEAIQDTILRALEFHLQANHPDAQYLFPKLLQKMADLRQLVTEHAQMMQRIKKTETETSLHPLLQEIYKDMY
# Sequence of Bile acid receptor (Homo sapiens) (Q96RI1 whole entry, looked up): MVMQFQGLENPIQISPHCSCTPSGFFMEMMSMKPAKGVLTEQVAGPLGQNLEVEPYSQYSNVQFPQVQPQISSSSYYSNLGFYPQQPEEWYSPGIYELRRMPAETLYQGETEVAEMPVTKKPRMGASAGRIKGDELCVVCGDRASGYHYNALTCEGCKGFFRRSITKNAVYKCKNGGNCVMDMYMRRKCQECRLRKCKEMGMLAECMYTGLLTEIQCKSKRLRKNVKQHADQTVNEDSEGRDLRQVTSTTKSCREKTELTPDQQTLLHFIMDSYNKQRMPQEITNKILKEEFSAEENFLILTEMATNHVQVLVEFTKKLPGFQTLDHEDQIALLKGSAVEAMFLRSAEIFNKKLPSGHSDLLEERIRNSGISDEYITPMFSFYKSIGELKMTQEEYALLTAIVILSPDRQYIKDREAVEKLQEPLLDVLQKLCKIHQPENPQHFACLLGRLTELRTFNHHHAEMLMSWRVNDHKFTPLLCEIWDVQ
# Sequence of Vitamin D3 receptor (Homo sapiens) (P11473 whole entry, looked up): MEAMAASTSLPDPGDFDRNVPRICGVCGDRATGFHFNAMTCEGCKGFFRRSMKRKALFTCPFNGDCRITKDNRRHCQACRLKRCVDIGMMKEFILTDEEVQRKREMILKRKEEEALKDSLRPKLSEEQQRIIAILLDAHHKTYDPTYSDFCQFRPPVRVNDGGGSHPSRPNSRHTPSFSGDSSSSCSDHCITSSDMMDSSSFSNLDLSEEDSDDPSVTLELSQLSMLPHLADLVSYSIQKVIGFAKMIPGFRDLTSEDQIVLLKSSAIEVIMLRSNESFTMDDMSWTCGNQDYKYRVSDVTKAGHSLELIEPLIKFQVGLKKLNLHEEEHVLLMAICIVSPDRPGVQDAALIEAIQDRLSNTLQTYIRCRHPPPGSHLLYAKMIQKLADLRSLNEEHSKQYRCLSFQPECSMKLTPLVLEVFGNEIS
smiles,measurement,setting,value
COc1c(N2C[C@@H]3CCCN[C@@H]3C2)c(F)cc2c(=O)c(C(=O)O)cn(C3CC3)c12,Potency,[1],inactive
same,outcome,[2],inactive
same,Potency,[3],inactive
same,Potency,[4],inactive
same,outcome,[5],inactive
same,Potency,[6],inactive
same,outcome,[7],inactive
same,Potency,[8],inactive
same,outcome,[9],inactive
same,outcome,[10],inactive
same,outcome,[11],inactive
same,outcome,[12],inactive
same,Potency,[13],inactive
same,Potency,[14],inactive
same,outcome,[15],inactive
CCc1nccnc1CC,Potency,[1],inactive
same,outcome,[2],inactive
same,Potency,[3],inactive
same,Potency,[4],inactive
same,Potency,[6],inactive
same,Potency,[8],inactive
same,outcome,[16],inactive
same,outcome,[17],inactive
same,Potency,[18],inactive
same,outcome,[9],inactive
same,outcome,[19],inactive
same,outcome,[10],inactive
same,"activity, negative = cytotoxicity",[12],-7.52% [at 19 µM] (inactive)
same,Potency,[13],inactive
same,outcome,[15],inactive
O=S(O)CO,Potency,[1],inactive
same,outcome,[2],inactive
same,Potency,[4],inactive
same,outcome,[5],inactive
same,Potency,[6],inactive
same,outcome,[7],inactive
same,Potency,[8],inactive
same,outcome,[16],inactive
same,Potency,[20],inactive
same,Potency,[18],inactive
same,outcome,[9],inactive
same,outcome,[19],inactive
same,outcome,[10],inactive
same,outcome,[12],inactive
same,Potency,[13],inactive
same,Potency,[14],inactive
same,outcome,[15],inactive
CN(C(=O)c1c(O)c2ccccc2n(C)c1=O)c1ccccc1,Potency,[1],inactive
same,outcome,[2],inactive
same,Potency,[3],inactive
same,Potency,[4],inactive
same,Potency,[6],inactive
same,Potency,[8],inactive
same,outcome,[16],inactive
same,outcome,[17],inactive
same,Potency,[18],inactive
same,outcome,[9],inactive
same,outcome,[19],inactive
same,outcome,[10],inactive
same,outcome,[12],inactive
same,Potency,[13],inactive
same,Potency,[14],inactive
same,outcome,[15],inactive
COC(=O)C1=C(C)NC(C)=C(C(=O)OC)C1c1ccccc1[N+](=O)[O-],Potency,[1],49 µM (active) and inactive
same,outcome,[2],inactive
same,Potency,[3],inactive
same,Potency,[4],inactive
same,outcome,[5],inactive
same,Potency,[6],inactive
same,outcome,[7],inactive
same,outcome,[16],inactive
same,outcome,[17],inactive
same,Potency,[18],inactive
same,outcome,[9],inactive
same,outcome,[10],inactive
same,outcome,[11],inactive
same,outcome,[12],inactive
same,outcome,[15],inactive
OC[C@]1(O)OC[C@@H](O)[C@H](O)[C@@H]1O,Potency,[1],inactive
same,outcome,[2],inactive
same,Potency,[3],inactive
same,Potency,[4],inactive
same,Potency,[6],inactive
same,outcome,[16],inactive
same,outcome,[17],inactive
same,Potency,[20],inactive
same,Potency,[18],inactive
same,outcome,[9],inactive
same,outcome,[10],inactive
same,outcome,[11],inactive
same,outcome,[12],inactive
same,Potency,[13],inactive
same,outcome,[15],inactive
NCCCNCCSP(=O)(O)O,"activity change, negative = cytotoxicity",[1],8.83% [at 13.2 µM] (inactive)
same,activation,[2],-0.031% [at 13.2 µM] (inactive)
same,"viability change, negative = cytotoxic",[3],1.09% [at 13.7 µM] (inactive)
same,"ratio activity, negative = inhibition",[4],-0.162% [at 13.7 µM] (inactive)
same,"activity change, negative = inhibition",[5],5.47% [at 13.2 µM] (inactive)
same,"viability change, negative = cytotoxic",[6],7.81% [at 13.2 µM] (inactive)
same,activation,[7],0.213% [at 13.2 µM] (inactive)
same,"activity change, negative = cytotoxicity",[8],2.46% [at 13.2 µM] (inactive)
same,"activity change, negative = cytotoxicity",[20],6.38% [at 13.2 µM] (inactive)
same,"viability change, negative = cytotoxic",[18],2.84% [at 6.95 µM] (inactive)
same,activation,[9],0.134% [at 6.95 µM] (inactive)
same,activation,[10],0.0202% [at 6.95 µM] (inactive)
same,"activity change, negative = cytotoxicity",[11],10.1% [at 6.95 µM] (inactive)
same,"activity, negative = cytotoxicity",[12],4.74% [at 8.39 µM] (inactive)
same,"activity change, negative = inhibition",[13],18.8% [at 8.39 µM] (inactive)
same,activation,[15],-2.28% [at 6.97 µM] (inactive)
CC/C=C\CC/C=C/CO,Potency,[1],inactive
same,outcome,[2],inactive
same,Potency,[3],inactive
same,Potency,[6],inactive
same,Potency,[8],inactive
same,Potency,[18],inactive
same,outcome,[10],inactive
same,outcome,[11],inactive
same,outcome,[12],inactive
same,Potency,[13],inactive
same,Potency,[14],inactive
same,outcome,[15],inactive
